# Source: PubChem BioAssay (Tox21)
# “And” between values parts separate entries of the source, which are not always exact repeats. Equal entries are not always repeated. Results filed as inconclusive are left out. Where a call stands in place of a potency, no number is given. Some compounds were tested as several samples or in several runs, with calls that do not always agree. The source made the active and inactive calls. Unless noted, calls come from the whole dose curve; as a rule, active = well fitted curve in the direction sought with a large enough effect in the repeat runs; inconclusive = weak or mixed curves; inactive = no such curve, though single readings can be large; an effect the other way counts as inactive or inconclusive.
# Assays:
# [1] = qHTS assay to identify small molecule agonists of the vitamin D receptor (VDR) signaling pathway - cell viability counter screen (AID 743224); note: series mostly up to about 63 µM; nearly all actives have a fitted effect of over 50% in size
# How it was run: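 Cells: VDR-bla, 2,000/well, settled 4 h. Treatment: compounds in DMSO, 16 h, 37C/5% CO2. Readout: CellTiter-Glo luminescence after 30 min RT.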
# [2] = qHTS assay to identify small molecule antagonists of the vitamin D receptor (VDR) signaling pathway - cell viability counter screen (AID 743225); note: nearly all actives have a fitted effect of over 50% in size; note: potency is the fitted concentration of half-maximal effect
# How it was run: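 Read-out: CellTiter-Glo luminescence measured 30 min after reagent addition at room temperature. Cells were VDR-bla HEK 293T exposed 16 h at 37C, 5% CO2, to compound with 3 nM final calcitriol agonist.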
# [3] = qHTS assay to identify small molecule agonists of the NFkB signaling pathway - cell viability counter screen (AID 1159515; calls by dose curve; note: series mostly up to about 61 µM; nearly all actives have a fitted effect of over 55% in size)
# How it was run: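 Cells are seeded (2,000 NFkB-bla ME-180 per well), rested overnight, and dosed with DMSO-dissolved compounds for 5 hr at 37 C. Viability is then read by CellTiter-Glo luminescence after 30 min at room temperature.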
# [4] = qHTS assay to identify small molecule agonists of the endoplasmic reticulum stress response signaling pathway (AID 1159516; active = well fitted activation curve with a large enough effect in the signal ratio in the repeat runs, not every such curve was filed as active; the % refers to the signal ratio)
# How it was run: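 Cells are seeded at 1,500 per well and incubated overnight. Compounds in DMSO are added for 5 hr at 37 C, then beta-lactamase FRET substrate for 2 hr at room temperature, and fluorescence at 460 and 530 nm is measured.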
# [5] = qHTS assay to identify small molecule agonists of the endoplasmic reticulum stress response signaling pathway - cell viability counter screen (AID 1159517; calls by dose curve;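 note: HeLa cells carrying an ER stress response element beta-lactamase reporter; series mostly up to about 61 µM; nearly all actives have a fitted effect of over 50% in size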)
# How it was run: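 Cytotoxicity of test compounds toward ESRE-bla HeLa cells was assessed after 5 hr exposure. The luminescent CellTiter-Glo signal was measured 30 min after reagent addition.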
# [6] = qHTS assay to identify small molecule antagonists of the retinoid-related orphan receptor gamma (ROR-gamma) signaling pathway - cell viability counter screen (AID 1159520); note: nearly all actives have a fitted effect of over 50% in size
# How it was run: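 Tet-on ROR gamma CHO cells (1,000/well) were plated 4 hr, given compounds in DMSO for 2 hr at 37 C, then induced with 1 uM final doxycycline for 16 hr. Viability was read as ATP by CellTiter-Glo luminescence after 30 min.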
# [7] = molecular target: Nuclear receptor ROR-gamma (Homo sapiens) (UniProt P51449); test: qHTS assay to identify small molecule antagonists of the retinoid-related orphan receptor gamma (ROR-gamma) signaling pathway (AID 1159521)
# How it was run: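 CHO Tet-on RORγ, RORE-luc reporter. Cpd 2 h pre-incubation, then dox hyclate 1 uM final, 16 h, 37 C/5% CO2. ONE-Glo luminescence; decrease = antagonist.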
# [8] = qHTS assay to identify small molecule agonists of the AP-1 signaling pathway - cell viability counter screen (AID 1159525; calls by dose curve; note: nearly all actives have a fitted effect of over 55% in size)
# How it was run: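 Each titration point was normalised to DMSO and tetra n-octyl ammonium bromide controls. The read was Cell Titer Glo luminescence after 30 min at RT, following 5 h compound exposure of ME-180 AP-1-bla cells at 37 °C.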
# [9] = qHTS assay to identify small molecule agonists of the AP-1 signaling pathway (AID 1159526; calls by dose curve)
# [10] = molecular target: Retinoic acid receptor RXR-alpha (Homo sapiens) (UniProt P19793); test: qHTS assay to identify small molecule agonists of the RXR signaling pathway (AID 1159527; calls by dose curve; note: nearly all actives have a fitted effect of over 35% in size; note: potency is the fitted concentration of half-maximal effect)
# How it was run: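 Read-out: beta-lactamase FRET ratio (405 nm excitation, 460 and 530 nm emission) after 2 hr substrate loading at room temperature. Cells were RXR-alpha-UAS-bla HEK 293T treated with compounds for 16 hr in 2% charcoal-stripped FBS medium.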
# [11] = qHTS assay to identify small molecule agonists of the RXR signaling pathway - cell viability counter screen (AID 1159529)
# How it was run: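 HEK 293T RXRa-bla cells, 2% CS-FBS; 5 h settle; cpd 16 h 37 C, 5% CO2; CellTiter-Glo 30 min RT, luminescence. Tetraoctyl ammonium bromide as positive control.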
# [12] = qHTS assay to identify small molecule antagonists of the retinoid acid receptor (RAR) signaling pathway - cell viability counter screen (AID 1159551); note: nearly all actives have a fitted effect of over 35% in size
# How it was run: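 Cells (C3RL4) are plated, incubated overnight, dosed with compound in DMSO, then given retinol at 1 uM final. After 6 h at 37 C, CellTiter-Glo is added and luminescence read following 30 min at room temperature.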
# [13] = qHTS assay to identify small molecule antagonists of the retinoic acid receptor (RAR) signaling pathway (AID 1159552; note: nearly all actives have a fitted effect of over 50% in size)
# How it was run: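 Cells of the C3RL4 line were seeded, incubated overnight, then dosed with compounds in DMSO followed immediately by retinol (1 uM final). Six hours later luciferase detection reagent went in; signal was measured after 30 min at RT.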
# [14] = qHTS assay to identify small molecule agonists of the retinoic acid receptor (RAR) signaling pathway (AID 1159553); note: potency is the fitted concentration of half-maximal effect
# How it was run: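 Seed C3RL4 reporter cells at 1,000 per well and incubate overnight at 37 C. Add compounds in DMSO, incubate 6 hr. Add luciferase reagent, wait 30 min at room temperature, read luminescence.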
# [15] = qHTS assay to identify small molecule antagonists of the estrogen related receptor (ERR) signaling pathway - cell viability counter screen (AID 1224818); note: series mostly up to about 46 µM
# How it was run: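 ERR cells, 2,000/well; 6 h settle at 37 C/5% CO2; compound pin transfer (DMSO); 17.5 h at 37 C; CellTiter-Fluor, 30 min, fluorescence read.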
# [16] = qHTS assay to identify small molecule antagonists of the estrogen related receptor (ERR) signaling pathway (AID 1224819)
# How it was run: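 qHTS in ERR cells, 2,000/well, 1536 format. Cpd (DMSO) added after 6 h settle, 18 h 37 C. One-Glo luminescence, 30 min RT.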
# [17] = qHTS assay to identify small molecule agonists of the estrogen related receptor (ERR) signaling pathway (AID 1224820)
# How it was run: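 Following a 6 h settling period, 2,000 ERR cells per well receive DMSO-dissolved compounds by pin tool and incubate 18 h at 37 C; agonist activity is scored from One-Glo luminescence read 30 min post-addition.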
# [18] = tested on: estrogen-related receptor alpha (ERRalpha) with PGC-1alpha coactivator, human; test: qHTS assay to identify small molecule antagonists of the estrogen related receptor signaling pathway with the pleiotropic PPARgamma coactivator (PGC) (AID 1224821; calls by dose curve)
# How it was run: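 Screening used NTP's PGC/ERR cells, dosed via pin tool with compound in DMSO alongside positive and negative controls. After 18 h at 37 C, One-Glo reagent sat 30 min at room temperature before luminescence detection.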
# [19] = qHTS assay to identify small molecule antagonists of the estrogen related receptor signaling pathway with the pleiotropic PPARgamma coactivator (PGC) cell viability counter screen (AID 1224822;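 note: series mostly up to about 46 µM; viability read after 17.5 h compound exposure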)
# How it was run: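 Multiplexed viability counter screen run in PGC/ERR cells treated with compounds for 17.5 h at 37 C; live-cell protease signal measured by CellTiter-Fluor fluorescence.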
# [20] = qHTS assay to identify small molecule agonists of the estrogen related receptor signaling pathway with the pleiotropic PPARgamma coactivator (PGC) (AID 1224823)
# How it was run: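 In this quantitative high-throughput screen, an 18 h, 37 C treatment of PGC/ERR cells with compounds in DMSO preceded a One-Glo luminescence read taken after 30 min at room temperature.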
# Chain of Retinoic acid receptor RXR-alpha (Homo sapiens) (P19793 whole entry, looked up): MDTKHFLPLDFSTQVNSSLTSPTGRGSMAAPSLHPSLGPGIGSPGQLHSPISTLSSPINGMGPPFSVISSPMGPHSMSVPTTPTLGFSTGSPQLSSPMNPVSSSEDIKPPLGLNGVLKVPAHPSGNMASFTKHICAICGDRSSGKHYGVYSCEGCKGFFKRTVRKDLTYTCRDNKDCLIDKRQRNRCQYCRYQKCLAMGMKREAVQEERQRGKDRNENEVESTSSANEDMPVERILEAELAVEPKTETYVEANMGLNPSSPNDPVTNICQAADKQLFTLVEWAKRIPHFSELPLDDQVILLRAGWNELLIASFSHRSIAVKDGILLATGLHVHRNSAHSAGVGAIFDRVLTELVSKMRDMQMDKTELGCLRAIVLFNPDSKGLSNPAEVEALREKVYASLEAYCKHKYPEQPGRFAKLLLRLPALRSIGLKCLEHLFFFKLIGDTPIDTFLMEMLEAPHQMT
SMILES,Potency [1],Potency [2],Potency [3],outcome [4],Potency [5],Potency [6],Potency [7],Potency [8],Potency [9],Potency [10],Potency [11],Potency [12],Potency [13],Potency [14],Potency [15],Potency [16],outcome [17],Potency [18],Potency [19],outcome [20]
CCn1cc(C(=O)O)c(=O)c2cc(F)c(N3CCNC(C)C3)c(F)c21 (stereo unspecified),inactive,inactive,inactive,inactive,inactive,inactive,inactive,inactive,inactive,inactive,inactive,inactive,inactive,inactive,inactive,inactive,inactive,inactive,inactive,inactive
N[C@@H]1CONC1=O,inactive,inactive,inactive,inactive,inactive,inactive,inactive,inactive,inactive,inactive,inactive,inactive,inactive,inactive,inactive,inactive,inactive,inactive,inactive,inactive
CN1C(=O)c2ccc([N+](=O)[O-])cc2C1=O,inactive,inactive,inactive,inactive,inactive,inactive,inactive,inactive,inactive,inactive,inactive,inactive,inactive,inactive,,,,,,
CC(=O)CC(C)=O,inactive,,inactive,inactive,inactive,inactive,inactive,inactive,inactive,inactive,inactive,inactive,,inactive,,,,,,
CC(C)(O)CCC(C)(C)O,inactive,inactive,inactive,inactive,inactive,inactive,inactive,inactive,inactive,inactive,inactive,inactive,inactive,inactive,,,,,,
Cc1cccc(O)c1C,inactive,inactive,inactive,inactive,inactive,inactive,inactive,inactive,inactive,inactive,inactive,inactive,inactive,inactive,,,,,,
CCN(CC)C(=O)Nc1ccc(OCC(O)CNC(C)(C)C)c(C(C)=O)c1 (stereo unspecified),inactive,inactive,inactive,inactive,inactive,inactive,inactive,inactive,inactive,inactive,inactive,inactive,inactive,inactive,,,,,,
Cc1scc2c1N(C(=O)CN1CCN(C)CC1)c1ccccc1NC2=O,inactive,inactive,inactive,inactive,inactive,inactive,inactive,inactive,inactive,inactive,inactive,inactive,inactive,inactive,inactive,,,,inactive,
NC(N)=Nc1nc(CSCC/C(N)=N/S(N)(=O)=O)cs1,inactive,inactive,inactive,inactive,inactive,inactive,inactive,inactive,inactive,inactive,inactive,inactive,inactive,inactive,inactive,inactive,inactive,inactive,inactive,inactive
COc1ccc(COC(C)=O)cc1,inactive,inactive,inactive,inactive,inactive,inactive,inactive,inactive,inactive,inactive,inactive,inactive,inactive,inactive,,,,,,
CC(C)CCOC(=O)c1ccc(N(C)C)cc1,inactive,inactive,inactive,inactive,inactive,inactive,inactive,inactive,inactive,inactive,inactive,inactive,inactive,2110 nM (active),,,,,,
COC(c1ccccc1)(c1ccccc1)[C@H](Oc1nc(C)cc(C)n1)C(=O)O,inactive,inactive,inactive,inactive,inactive,inactive,inactive,inactive,inactive,inactive,inactive,inactive,inactive,inactive,,,,,,
COc1cc(C(=S)N2CCOCC2)ccc1O,inactive,inactive,inactive,inactive,inactive,inactive,inactive,inactive,inactive,inactive,inactive,inactive,inactive,inactive,,,,,,
C1COC(NC(C2CC2)C2CC2)=N1,inactive,inactive,inactive,inactive,inactive,inactive,inactive,inactive,inactive,inactive,inactive,inactive,inactive,inactive,inactive,inactive,,inactive,inactive,inactive
CCOc1ccccc1C(N)=O,inactive,inactive,inactive,inactive,inactive,inactive,inactive,inactive,inactive,inactive,inactive,inactive,,,,,,,,
O=C(O)Cn1cnnn1,inactive,inactive,inactive,inactive,inactive,inactive,inactive,inactive,inactive,inactive,inactive,inactive,inactive,inactive,,,,,,
C=CC(=O)OCCCCCCCC,inactive,inactive,inactive,inactive,inactive,inactive,inactive,inactive,inactive,inactive,inactive,inactive,inactive,inactive,,,,,,

SMILES,Potency [1],Potency [2],Potency [3],outcome [4],Potency [5],Potency [6],Potency [7],Potency [8],Potency [9],Potency [10],Potency [11],Potency [12],Potency [13],Potency [14],Potency [15],Potency [16],outcome [17],Potency [18],Potency [19],outcome [20]
CCC(CO)(CO)COCC(CC)(CO)CO,inactive,inactive,inactive,inactive,inactive,inactive,inactive,inactive,inactive,inactive,inactive,inactive,inactive,inactive,,,,,,
COc1ccc(Cc2cnc(N)nc2N)cc1OC,inactive,inactive,inactive,inactive,inactive,inactive,inactive,inactive,inactive,inactive,inactive,inactive,inactive,inactive,,,,,,
CC1COC(=O)O1 (stereo unspecified),inactive,inactive,inactive,inactive,inactive,inactive,inactive,inactive,inactive,inactive,inactive,inactive,,,,,,,,
CC(C)C(=O)c1c(C(C)C)nn2ccccc12,inactive,inactive,inactive,inactive,inactive,inactive,inactive,inactive,inactive,23900 nM (active),inactive,inactive,inactive,inactive,inactive,inactive,inactive,inactive,inactive,inactive
CCCN[C@H]1CCc2nc(N)sc2C1,inactive,inactive,inactive,inactive,inactive,inactive,inactive,inactive,inactive,inactive,inactive,inactive,,,,,,,,
C[N+]1([O-])CCOCC1,inactive,inactive,inactive,inactive,inactive,inactive,inactive,inactive,inactive,inactive,inactive,inactive,inactive,inactive,,,,,,
CC(=O)OCCOCCOCCOC(C)=O,inactive,inactive,inactive,inactive,inactive,inactive,inactive,inactive,inactive,inactive and 12.3 µM (active),inactive,inactive,inactive,inactive,,,,,,
CCCC(=O)c1ccccc1,inactive,inactive,inactive,inactive,inactive,inactive,inactive,inactive,inactive,inactive,inactive,inactive,inactive,inactive,,,,,,
CC(C(O)c1ccc(O)cc1)N1CCC(Cc2ccccc2)CC1 (stereo unspecified),inactive,inactive,inactive,inactive,inactive,inactive,inactive,inactive,inactive,inactive,inactive,inactive,inactive,inactive,inactive,,inactive,,,inactive
NCCO,inactive,inactive,inactive,inactive,inactive,inactive,inactive,inactive,inactive,inactive,inactive,inactive,inactive,inactive,inactive,,,,inactive,
COC(=O)/C=C/c1ccccc1,inactive,inactive,inactive,inactive,inactive,inactive,inactive,inactive,inactive,inactive,inactive,inactive,inactive,inactive,,,,,,
Cc1cccc([N+](=O)[O-])c1C(=O)O,inactive,inactive,inactive,inactive,inactive,inactive,inactive,inactive,inactive,inactive,inactive,inactive,inactive,inactive,,,,,,
COC(=O)c1cccc(C(=O)OC)c1,inactive,inactive,inactive,inactive,inactive,inactive,inactive,inactive,inactive,inactive,inactive,inactive,inactive,inactive,,,,,,
CC(C)(C)NC(=O)[C@@H]1CN(Cc2cccnc2)CCN1C[C@@H](O)C[C@@H](Cc1ccccc1)C(=O)N[C@H]1c2ccccc2C[C@H]1O,inactive,inactive,inactive,inactive,inactive,inactive,inactive,inactive,inactive,inactive,inactive,inactive,,,,,,,,
NC12CC3CC(CC(C3)C1)C2,inactive,inactive,inactive,inactive,inactive,inactive,inactive,inactive,inactive,inactive,inactive,inactive,inactive,inactive,inactive,,,,inactive,
CCCCC/C=C/CC1CC(=O)OC1=O (stereo unspecified),inactive,inactive,inactive,inactive,inactive,inactive,inactive,inactive,inactive,inactive,inactive,inactive,inactive,inactive,,,,,,
CC(C)(C)NCC(O)c1cc(O)cc(O)c1 (stereo unspecified),inactive,1.9 nM (active),inactive,inactive,inactive,inactive,inactive,inactive,inactive,inactive,inactive,inactive,inactive,inactive,inactive,,,,inactive,
